# “And” between values parts separate entries of the source, which are not always exact repeats. Equal values may be shown once. Where a name gives a salt, the structure may show the parent alone.
# Test system: Neuro-2a
# Test: neurite formation score, plate-normalized to DMSO control mean 5.04 (score (0-8 scale)); higher = more or longer neurites
# Conditions: 1 µM
# Experimental: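 Neuro-2a mouse neuroblastoma cells in PLL-coated 96-well plates were pre-treated for 1 h in DMEM(+) with each kinase inhibitor at 1 µM, then switched to serum-free DMEM(-) with inhibitor to induce neurite outgrowth and fixed about 2-3 h later. Three blinded observers scored neurite formation from 0 (no neurites) to 8 (long neurites on almost all cells).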
row,SMILES,neurite formation score
1,Cc1cc(C)c(/C=C2\C(=O)Nc3ccccc32)[nH]1 [Semaxanib (SU5416)],4.54
2,CN(C)C1CCN(C(=O)c2ccc(NC(=O)Nc3ccc(-c4nc(N5CCOCC5)nc(N5CCOCC5)n4)cc3)cc2)CC1,4.14
3,O=c1c(O)c(-c2ccc(O)c(O)c2)oc2cc(O)cc(O)c12 [Quercetin],4.54
4,O=C1NCCSc2c1sc1ccc(O)cc21,3.69
5,Cn1cnc2c(F)c(Nc3ccc(Br)cc3Cl)c(C(=O)NOCCO)cc21 [AZD6244 (Selumetinib)],4.24
6,Nc1nc(N)c2nc(-c3cccc(O)c3)c(-c3cccc(O)c3)nc2n1,4.24
7,"O=c1cc(-c2ccccc2)oc2c(O)c(O)ccc12 [7,8-Dihydroxyflavone]",4.21
8,C=CC(=O)Nc1ccc(CN2C(=O)N(c3cc(OC)cc(OC)c3)Cc3cnc(Nc4ccc(N5CCN(C)CC5)cc4)nc32)cc1,4.63
9,CS(=O)(=O)N1CCN(Cc2cc3nc(-c4cccc5[nH]ncc45)nc(N4CCOCC4)c3s2)CC1,4.24
10,CNC(=O)c1ccc(-c2cnc3ncc(Cc4ccc5ncccc5c4)n3n2)cc1F,5.14
11,O=C1NC(=O)C(=Cc2ccc(-c3ccc(F)cc3)o2)S1 (stereo in doubt),4.54
12,C[C@@]1(C(=O)Nc2ccc(F)nc2)CCCN1c1nc(Nc2cc(C3CC3)n[nH]2)c2cccn2n1,4.57
13,O=c1cc(CN2CCOCC2)occ1OCCCCCSc1ccnc2cc(C(F)(F)F)ccc12,4.21
14,N#Cc1ccc2[nH]c(O)c(-c3ccc(CN4CCOCC4)cn3)c2c1,4.54
15,OCCn1cc(-c2cnc3nnn(Cc4ccc5ncccc5c4)c3n2)cn1,5.02
16,O=C1NC(=O)C(c2ccccc2[N+](=O)[O-])=C1Nc1ccc(O)c(Cl)c1,3.9
17,CC1(C)CNc2cc(NC(=O)c3cccnc3NCc3ccncc3)ccc21 [Motesanib Diphosphate (AMG-706)],4.36
18,CCCNC(=O)Nc1ccc(Oc2ncnc3cc(OC)c(OC)cc23)cc1Cl,5.57
19,"CCCS(=O)(=O)Nc1ccc(F)c(C(=O)c2c[nH]c3ncc(-c4ccc(Cl)cc4)cc23)c1F [Vemurafenib (PLX4032, RG7204)]",3.91
20,O=C(O)[C@]1(Cc2cccc(Nc3nccs3)n2)CC[C@@H](Oc2cccc(Cl)c2F)CC1,3.69

row,SMILES,neurite formation score
1,CCC(=O)Nc1cccc(Oc2nc(Nc3ccc(N4CCN(C)CC4)cc3OC)ncc2Cl)c1,5.63
2,CCN(CCCOc1ccc2c(Nc3cc(CC(=O)Nc4cccc(F)c4)[nH]n3)ncnc2c1)CCOP(=O)(O)O,4.91
3,Cc1cc(O)c2c(c1)C(=O)c1cccc(O)c1C2=O [Chrysophanol],4.8
4,C[C@H]1[C@H](C)CC[C@]2(C(=O)O)CC[C@]3(C)C(=CC[C@@H]4[C@@]5(C)C[C@@H](O)[C@H](O)[C@@](C)(CO)[C@@H]5CC[C@]43C)[C@H]12 [Asiatic acid],4.21
5,"CN1CCN(c2ccc3nc(-c4c(N)c5c(F)cccc5[nH]c4=O)[nH]c3c2)CC1 [Dovitinib (TKI-258, CHIR-258)]",4.88
6,COc1cc2c(Nc3ccc(NC(=O)c4ccccc4)cc3)ncnc2cc1OCCCN1CCOCC1,3.69
7,Cc1ccccc1-n1c(Cn2nc(-c3cccc(O)c3)c3c(N)ncnc32)nc2cccc(C)c2c1=O,4.88
8,COc1cc(C(=O)NC2CCN(C)CC2)ccc1Nc1ncc2c(n1)N(C1CCCC1)CC(F)(F)C(=O)N2C,4.29
9,CCN(CC)CCCCNc1ncc2cc(-c3cc(OC)cc(OC)c3)c(NC(=O)NC(C)(C)C)nc2n1,4.24
10,CN(C)C(=O)c1cc2cnc(Nc3ccc(N4CCNCC4)cn3)nc2n1C1CCCC1,4.96
11,O=C(NC[C@H](O)CO)c1ccncc1Nc1ccc(I)cc1F,3.9
12,CNc1nc(-c2ccc3c(N)n[nH]c3c2)cc(N2C[C@@H](C(=O)NC3CCCCC3)CC[C@H]2C)n1,4.88
13,Cn1cc(C2=C(c3cn(CCCSC(=N)N)c4ccccc34)C(=O)NC2=O)c2ccccc21 [Ro 31-8220 Mesylate],4.54
14,CN(c1ncccc1CNc1nc(Nc2ccc3c(c2)CC(=O)N3)ncc1C(F)(F)F)S(C)(=O)=O,1.57 and 4.24
15,O=C(Cc1ccc(-c2ccc(OCCN3CCOCC3)cc2)cn1)NCc1ccccc1,-0.529
16,O=C1c2ccc(Nc3ccc(F)cc3F)cc2CCc2ccc(OC[C@H](O)CO)cc21 [Skepinone-L],5.02
17,Nc1nccc(-c2c(-c3ccc(F)cc3)ncn2C2CCCCC2)n1,5.02
18,Cn1c(=O)c(F)c(Nc2ccc(I)cc2F)c2c(=O)n(C[C@@H](O)CO)cnc21,4.88
19,CCCCCCCCc1ccc(CCC(N)(CO)CO)cc1 [Fingolimod (FTY720)],3.63
20,CCn1c(N)c(C(=O)NC)c(=O)c2ccc(C#CC(C)(O)COC)nc21 (stereo not given),4.54

# Reference: the supplement of paper PMC8047044
